Source: PubChem BioAssay
This is a sample that favours compounds with a hit; in the whole collection about 3.1% have one here.
RAD52 anneal inh: RAD52 DNA annealing inhibitors, primary screen, biochemical, FRET, single point, set 2. recombinant RAD52 DNA annealing, FRET fluorescence. AID 651710, 2012. 360,000 tested, 0.46% active. DNA repair protein RAD52 homolog (Homo sapiens), P43351. inhibition, % at 18.7 µM;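 active = every replicate showing at least 50% inhibition; inconclusive = mean inhibition at least 50% but not in every replicate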
Target sequence (P43351 whole entry, looked up): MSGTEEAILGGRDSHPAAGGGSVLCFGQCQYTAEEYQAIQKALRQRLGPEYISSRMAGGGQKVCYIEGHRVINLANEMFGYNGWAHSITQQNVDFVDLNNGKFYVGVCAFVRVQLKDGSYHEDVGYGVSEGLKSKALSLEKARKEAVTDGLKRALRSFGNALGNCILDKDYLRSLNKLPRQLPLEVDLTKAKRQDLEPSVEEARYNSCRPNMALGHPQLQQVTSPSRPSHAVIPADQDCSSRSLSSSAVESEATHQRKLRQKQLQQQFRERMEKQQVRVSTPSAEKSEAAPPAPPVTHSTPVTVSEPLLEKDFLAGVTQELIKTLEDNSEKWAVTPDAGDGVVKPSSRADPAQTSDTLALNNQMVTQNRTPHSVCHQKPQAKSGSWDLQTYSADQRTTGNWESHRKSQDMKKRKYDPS
AF4-AF9 inh: inhibitors of AF4 peptide binding to AF9, primary screen, biochemical, AlphaScreen, biotin-AF4 peptide, FLAG-AF9, single point. inhibition, % at 10 µM. 350,000 tested, 0.47% active;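 active = every replicate reaching a set inhibition limit, whatever the replicate mean, cut at about 25% in these data; inconclusive = mean inhibition reaches that limit but some replicates miss it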
dFosB act: activators of delta FosB homodimer, primary screen, biochemical, fluorescence polarization, TAMRA-CDK5 oligo, single point. Protein FosB (Mus musculus), P13346. purified delta FosB; percent of positive-control signal above neutral wells. activation, % at 25 µM. 340,000 tested, 0.99% active. AID 493131, 2011;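 active = mean activation above about 17%, with every replicate also reaching it, limit read from the data, passing the limit was not always enough; inconclusive = only one of the two conditions met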
DENV2 CPE: inhibitors of DENV2 cytopathic effect, primary screen, cell-based, plate reader, single concentration. DENV2-infected cells, cytopathic effect rescue. 350,000 tested, 1.7% active. AID 651640, 2012. CPE inhibition, % at 9.99 µM; in the data active = CPE inhibition above about 20%, passing the limit was not always enough; inconclusive = no clear call, values can overlap the other calls; tested in BHK-21 cells
INS-1E GSIS act: GLuc luminescence reporter in INS-1E cells, primary screen for activators of glucose-dependent secretion of insulin | INS-1E GLuc reporter insulin secretion, 2-3 h | 370,000 tested, 0.61% active | AID 743287, 2014 | activation, % at 16.6 µM;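 active = lowest replicate activation of at least 40%, so every replicate reaches that level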
RAD54 branch: inhibitors of human RAD54 branch migration, primary screen, biochemical, fluorescence, single point; DNA repair and recombination protein RAD54-like (Homo sapiens), Q92698; RAD54 Holliday junction branch migration, FAM/BHQ fluorescence; inhibition, % at 10.4 µM; 360,000 tested, 0.14% active; AID 602329, 2012;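 active = mean normalized replicate activity at least 40 and at least half of replicates scoring 40 or more; inconclusive = only one of the two criteria met; inactive = mean below 40 and under half of replicates reaching 40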;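 note: inhibitors cause a drop in the FAM fluorescence signal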
Large screens that a line does not name were inactive; ! = repeats disagree.

CC(C)NC(=O)N(C)C[C@@H]1Oc2cc(C#CC3CC3)ccc2S(=O)(=O)N([C@@H](C)CO)C[C@H]1C	none (no result: dFosB act)
COC(=O)[C@@]12CCCN1[C@H](c1ccc(SC3CCCCC3)cc1)[C@H]1C(=O)N(C)C(=O)[C@H]12	DENV2 CPE 27.9
CCOc1cc(/C=C/C(=O)Nc2ccc(C(=O)NCCN(CC)CC)cc2)ccc1OCC(C)C	AF4-AF9 inh 31, dFosB act inconclusive, INS-1E GSIS act 68 (no result: RAD54 branch)
CCOC(=O)c1c(C)[nH]c(C(=O)OCC(=O)Nc2ccc(OC)c(Cl)c2)c1C	dFosB act 140 (no result: RAD52 anneal inh, AF4-AF9 inh, DENV2 CPE)
O=C1CC(=O)N(CCNc2ncc(C(F)(F)F)cc2Cl)C(=O)N1	none (no result: RAD52 anneal inh, AF4-AF9 inh, DENV2 CPE, INS-1E GSIS act)
O=C(CSc1nc2ccc(Cl)cc2[nH]1)c1c[nH]c2ccccc12	none
Cc1cccc(N(Cc2ccccc2)C(=O)CCl)c1	INS-1E GSIS act 97 (no result: RAD54 branch)
C[C@H]1CN([C@@H](C)CO)C(=O)c2cc(NS(=O)(=O)c3ccccc3)ccc2O[C@@H]1CN(C)S(=O)(=O)c1cn(C)cn1	none (no result: dFosB act)
CCN(CC)CCOC(=O)c1ccc(Cl)cc1	none (no result: RAD52 anneal inh, AF4-AF9 inh, DENV2 CPE, INS-1E GSIS act)
O=C(Nc1ccccc1C(F)(F)F)C(O)(c1ccccc1)C1CCCCC1 (stereo unspecified)	DENV2 CPE 50
COc1cccc(NC(=O)N2[C@@H]3CNC[C@H]2C3c2ccc(-c3ccccc3)cc2)c1 (stereo partly specified)	DENV2 CPE 99! (no result: dFosB act, RAD54 branch)
CC(C)CN1CCC(=O)N([C@H](CN=[N+]=[N-])Cc2ccccc2)CC1	none
O=C(c1cccc(F)c1)N1CC[C@@H]2[C@H](CO)Nc3ccc(C#Cc4cccc(F)c4)cc3[C@@H]21	none (no result: dFosB act)
COc1ccc(C2=Nc3cccc4cccc(c34)N2)cc1	dFosB act 55 (no result: RAD52 anneal inh, AF4-AF9 inh, DENV2 CPE, INS-1E GSIS act)
C[C@]12C(=O)N(c3cccc(Cl)c3)C(=O)N1[C@H]1c3ccccc3OC[C@@H]1[C@H]2c1ccccc1	none (no result: RAD52 anneal inh, AF4-AF9 inh, DENV2 CPE, INS-1E GSIS act)
Cc1ccc(NC(=O)CC2SC(=O)NC2=O)cc1 (stereo unspecified)	none (no result: RAD52 anneal inh, AF4-AF9 inh, DENV2 CPE, INS-1E GSIS act)
C[C@H]1CN([C@@H](C)CO)S(=O)(=O)c2ccc(C3=CCCC3)cc2O[C@H]1CN(C)C(=O)C1CCC1	DENV2 CPE 21 (no result: dFosB act)
CN1C(=O)c2cc(NC(=O)c3ccc4c(c3)OCO4)ccc2OC[C@H]2O[C@H](CC(=O)O)CC[C@@H]21	DENV2 CPE inconclusive (no result: dFosB act)
CCC(C)(C)c1ccc(OCCCC[n+]2ccc(C)cc2)c(C(C)(C)CC)c1	INS-1E GSIS act 560 (no result: RAD52 anneal inh, AF4-AF9 inh, dFosB act, DENV2 CPE, RAD54 branch)
CC1OC(CC(=O)O)CC2=C1C(=O)c1c(O)cccc1C2=O (stereo unspecified)	INS-1E GSIS act 72 (no result: RAD54 branch)
C[C@@H]1CCCCO[C@@H](CN(C)Cc2ccncc2)[C@H](C)CN([C@H](C)CO)C(=O)c2cc(NC(=O)Nc3ccc(C(F)(F)F)cc3)ccc2O1	none (no result: dFosB act)
COc1ccc(S(=O)(=O)Nc2ccc3c(c2)C(=O)N([C@@H](C)CO)C[C@@H](C)[C@@H](CN(C)S(=O)(=O)c2ccccc2)OCCCC[C@H](C)O3)cc1	DENV2 CPE 21 (no result: dFosB act, RAD54 branch)
COc1ccc(CN(C)C[C@@H]2Oc3ccc(NC(=O)c4ccncc4)cc3CC(=O)N([C@@H](C)CO)C[C@@H]2C)cc1	none (no result: dFosB act)
O=C(CCN1C(=O)/C(=C/c2ccc(F)cc2)SC1=S)Nc1cccnc1	dFosB act 19
C=CC[C@@H](CC(=O)N[C@@H](CO)Cc1ccccc1)C(=O)N[C@@H](COC(=O)[C@@H](CC=C)Cc1ccc(F)cc1)Cc1c[nH]c2ccccc12	DENV2 CPE 73
O=C1NC[C@@H](CCCCN2CCN(Cc3ccccc3)C(=O)C2=O)N(CCC2CCCCC2)C1=O	DENV2 CPE 21.4 (no result: dFosB act, INS-1E GSIS act, RAD54 branch)
Cc1sc2ncnc(N3CCC(C(=O)Nc4ccc(Cl)c(Cl)c4)CC3)c2c1C	none
COc1ccc(NC(=O)c2c(F)cccc2F)cc1S(=O)(=O)Nc1ccc(Br)cc1	DENV2 CPE 49
C[C@@H]1CN([C@H](C)CO)C(=O)Cc2cc(NC(=O)CCC(F)(F)F)ccc2O[C@H]1CN(C)Cc1ccc2c(c1)OCO2	DENV2 CPE 45 (no result: dFosB act)
COc1ccccc1CC(=O)Nc1ccc(NC(=O)c2cccs2)cc1	dFosB act 16.6
COc1ccc(-c2ccc3c(c2)[C@H]2[C@H](CCN2C(=O)c2cccc(F)c2)[C@H](CO)N3)cc1	none (no result: dFosB act)
Cc1cc(C)n(/N=C/c2ccccc2O)c(=O)c1	none
CN1C[C@H]2[C@@H](c3ccccc31)[C@H](CO)N2C(=O)c1ccccn1	DENV2 CPE 28.0 (no result: dFosB act)
COc1ccc(C2CC(c3ccc4ccccc4c3)=NN2C(=O)CNC2CCCCC2)cc1 (stereo unspecified)	AF4-AF9 inh 28.2 (no result: DENV2 CPE)
COCCn1nnnc1C(c1cc2cc(C)ccc2[nH]c1=O)N1CCN(C2CCCCC2)CC1 (stereo unspecified)	DENV2 CPE 30
Cc1nn2c(COc3ccc(NC(=O)C(C)C)cc3)nnc2c2ccccc12	none
CCCCCCN1C[C@H](n2cc(C3CC3)nn2)[C@@H](O)C[C@@H]1c1ccc(C)cc1	INS-1E GSIS act 274 (no result: dFosB act)
COc1ccc(NC(=O)C2C(c3ccc4c(c3)OCO4)=Nc3ccccc3N2C(C)=O)cc1 (stereo unspecified)	DENV2 CPE 27 (no result: AF4-AF9 inh, dFosB act, RAD54 branch)
CCNC(=O)C[C@@H]1C=C[C@@H](NC(=O)C2CC2)[C@H](CO)O1	none (no result: dFosB act)
C[C@@H]1CN([C@@H](C)CO)C(=O)c2cc(NS(=O)(=O)c3cn(C)cn3)ccc2O[C@@H](C)CCCCO[C@@H]1CN(C)C(=O)Cc1ccccc1	DENV2 CPE 63.2 (no result: dFosB act)
CCOc1ccc(Nc2cc(C)c3ccccc3n2)cc1	none
CO[C@@H]1CN(C)C(=O)c2ccc(NC(=O)NC(C)C)cc2OC[C@H](C)N(C(=O)CC2CC2)C[C@H]1C	DENV2 CPE 32.4 (no result: dFosB act)
CCCCNC(=O)c1nn2c(C(F)(F)F)cc(-c3ccccc3)nc2c1Br	DENV2 CPE 38 (no result: INS-1E GSIS act)
CCOC(=O)C1(Cc2ccccc2C)CCCN(C(=O)c2ccccn2)C1 (stereo unspecified)	none
COc1ccc(CN(C)C[C@@H]2OCCCC[C@@H](C)Oc3ccc(NS(=O)(=O)c4c(C)noc4C)cc3C(=O)N([C@@H](C)CO)C[C@H]2C)cc1	DENV2 CPE inconclusive (no result: RAD52 anneal inh, AF4-AF9 inh, dFosB act)
